Bioassay records from PubChem BioAssay.
The list is not random: actives were taken first. Their share in the collection is about 3.5%.
MITF inh = MITF inhibitors, primary screen, biochemical, AlphaScreen, human; inhibition, % at 2.6 µM; AID 1259374, 2018; AlphaScreen MITF homodimerization, bead proximity signal; actives 0.91% (n = 650,000); in the data active = inhibition above about 50%;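 note: 0% = vehicle wells with protein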
FBW7 activator = FBW7 E3 ligase activators, primary screen, biochemical, AlphaScreen, human | F-box/WD repeat-containing protein 7 (Homo sapiens), Q969H0 | AlphaScreen FBW7–phospho-cyclin E peptide binding, activator screen | normalized activity (activation), % at 26.1 µM | actives 0.13% (n = 650,000) | AID 1259310, 2017; in the data active = normalized activity above about 1.9%;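 note: purified mutant Fbw7 with reduced substrate affinity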
GPR151 ag = activators of human GPR151, primary screen, cell-based, PathHunter beta-arrestin, luminescence | G-protein coupled receptor 151 (Homo sapiens), Q8TDV0 | PathHunter beta-arrestin GPR151 cells | activation, % at 11.2 µM | actives 1% (n = 650,000); in the data active = activation above about 4.9%;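 note: 0% = median of compound wells and 100% = cells with positive control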
Target sequence (Q8TDV0 whole entry, looked up): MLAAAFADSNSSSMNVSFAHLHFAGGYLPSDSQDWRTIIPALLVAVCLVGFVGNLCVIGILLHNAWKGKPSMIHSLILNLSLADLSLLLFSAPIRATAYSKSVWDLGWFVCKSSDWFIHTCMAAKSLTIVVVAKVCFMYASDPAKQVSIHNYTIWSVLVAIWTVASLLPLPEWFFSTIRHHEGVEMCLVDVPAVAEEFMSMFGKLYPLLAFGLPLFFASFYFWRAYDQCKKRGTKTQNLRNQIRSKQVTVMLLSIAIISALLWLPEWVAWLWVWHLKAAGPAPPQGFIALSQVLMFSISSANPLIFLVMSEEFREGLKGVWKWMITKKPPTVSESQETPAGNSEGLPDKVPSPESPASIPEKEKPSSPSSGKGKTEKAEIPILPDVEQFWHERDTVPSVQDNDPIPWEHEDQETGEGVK
TEAD-YAP inh = TEAD-YAP interaction inhibition, primary screen, TEAD-YAP interaction inhibitor project, luminescence, HEK-TIYL cells; TEAD-Gal4/YAP UAS-luciferase luminescence; inhibition, % at 9.12 µM; actives 1.4% (n = 640,000); AID 1259422, 2018; in the data active = inhibition above about 32%;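 note: 0% = median of test compound wells and 100% = reference inhibitor wells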
MITF confirm = MITF inhibitors, retest of hits, confirmation, biochemical, AlphaScreen, triplicate | shares compounds with MITF inh | AlphaScreen MITF homodimerization, biotin/His-MITF beads | inhibition, % at 2.6 µM | actives 16% (n = 4,700) | AID 1259372, 2018;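 active = inhibition above a cutoff derived from the DMSO control wells, cut at about 28% in these data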;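 note: 0% = MITF dimer wells with DMSO only; inhibitors lower the bead chemiluminescence by keeping MITF from dimerizing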
AS interf DR = AlphaScreen optical interference compounds, dose response, counter-screen, biochemical, HTS. IC50, µM. actives 6% (n = 480). shares compounds with MITF inh. AlphaScreen optical interference counterscreen, cell-free; call rule not given here
AS interf ctr = AlphaScreen optical interference compounds, counter-screen for MITF inhibitor project, biochemical, triplicate. AID 1259376, 2018. LysRS AlphaScreen counterscreen, signal interference. shares compounds with MITF inh. inhibition, % at 2.6 µM. actives 7.6% (n = 4,700);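 active = inhibition above a cutoff derived from the DMSO control wells, cut at about 30% in these data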
The depositor's hits bear a star; / = not tested or not shown.

SMILES | MITF inh | FBW7 activator | GPR151 ag | TEAD-YAP inh | MITF confirm | AS interf ctr | others
CCC(=O)Nc1ccc(NC(=O)c2ccco2)nc1 | 4.1 | 0.2 | -0.4 | -10.2 | / | /
COc1ccc(C2=NN3C(C2)c2ccccc2OC3C(C)C)cc1 (configuration not stated) | -5.5 | -0.1 | -0.6 | -51.8 | / | /
c1ccc(-c2ccccc2OCCN2CCOCC2)cc1 | 77.8* | -0.1 | 0.7 | -2.3 | 5.6 | 3.8
O=C(O)c1cccc(-n2cccc2/C=C\[N+](=O)[O-])c1 | 63.2* | -0.4 | 0.4 | -8.1 | 58.7* | 6.3 | AS interf DR=>6.48
O=[N+]([O-])c1ccccc1CN1CCN(C2CC3CCC2C3)CC1 (configuration not stated) | 66.8* | -0.1 | -0.7 | -1.5 | 10.6 | 10.7
CCOC(=O)C1CCN(Cc2ccccc2[N+](=O)[O-])CC1 | 16.6 | -0.2 | 2.3 | 7.9 | / | /
CC1=CC2=NC(=O)/C(=C\c3cc(C)n(-c4cccc(Cl)c4)c3C)C(=N)N2O1 | 14.2 | -0.1 | -1.7 | -3.3 | / | /
CN1CCCN(Cc2c(F)cccc2F)CC1 | 78.5* | 0.6 | -0.2 | -0.1 | -8.6 | -7.4
Nc1nc(NCCOc2ccccc2)cc(Nc2ccccc2)n1 | 2.0 | -0.3 | 0.8 | -13.1 | / | /
c1ccc(CC2(c3ccccc3)CCNC2)cc1 (configuration not stated) | 56.1* | 0.0 | -0.2 | -4.7 | -1.2 | -1.5
COc1ccccc1CN1CCN(Cc2cccc(OC)c2OC)CC1 | 86.2* | 0.0 | 1.5 | -2.5 | 4.9 | 16.6
COc1ccccc1-n1nc(C(=O)NCC2CCCO2)c2ccccc2c1=O (configuration not stated) | 8.0 | 0.1 | 0.1 | 11.6 | / | /
O=C(COC(=O)c1cccc(N2C(=O)c3ccccc3C2=O)c1)c1ccccc1 | 5.0 | 0.1 | 2.2 | -27.6 | / | /
O=C(Nc1ccccc1O)c1cccc(S(=O)(=O)N2CCCCC2)c1 | 14.2 | 1.1 | -0.3 | 5.3 | / | /
CCOC(=O)N1CCC(NC(=O)c2ccc(N3CC4CC(C3)c3cccc(=O)n3C4)c(NC(=O)c3ccc(C(C)(C)C)cc3)c2)CC1 (configuration not stated) | 0.7 | 0.4 | -0.1 | -13.2 | / | /
COc1ccc(C)c(NC(=O)CSc2nnnn2-c2ccccc2)c1 | 6.0 | -0.1 | 1.4 | 2.7 | / | /
O=C(c1cnn2c1NC(c1cccs1)CC2C(F)(F)F)N1CCN(C(c2ccccc2)c2ccccc2)CC1 (configuration not stated) | 5.5 | -0.1 | 0.1 | -12.1 | / | /
O=C(CSc1cnccc1C(F)(F)F)NCc1cccnc1 | -3.9 | -0.2 | -0.6 | -1.7 | / | /
COc1cc(OC)c(OC)cc1CNc1cccc(C)c1 | 51.6* | -0.1 | -0.8 | 0.7 | -6.2 | 0.1
CC1=C(C(=O)OCCc2ccccc2)C(c2ccccc2Br)C2=C(CC(c3ccccc3)CC2=O)N1 (configuration not stated) | 11.5 | 0.1 | 0.6 | -3.6 | / | /
CCc1cc(CNC(=O)CC2C(=O)NCCN2Cc2cccc3ccccc23)on1 (configuration not stated) | 10.6 | 0.4 | -0.2 | 11.1 | / | /
COc1ccc(CN2CCN(C(=O)c3ccncc3)CC2)cc1 | 74.9* | -0.4 | 1.8 | -1.4 | 3.7 | 16.3
O=C(O)c1cccc(N=Cc2ccc(N3CCOCC3)cc2)c1 | 9.7 | 0.0 | 0.7 | 3.0 | / | /
O=C(CN1CCN(Cc2ccc(Cl)c(Cl)c2)CC1)c1ccco1 | 60.6* | -0.4 | -0.4 | -0.7 | 7.0 | 19.3
Clc1ccc(N2CCN(Cc3ccoc3)CC2)cc1 | 38.7 | -0.3 | 0.0 | -4.8 | / | /
SMILES | MITF inh | FBW7 activator | GPR151 ag | TEAD-YAP inh | MITF confirm | AS interf ctr | others
CCC(C)c1ccccc1OCCNCCN(C)C (configuration not stated) | 67.3* | 0.2 | 1.2 | -0.5 | 58.7* | 16.5 | AS interf DR=>6.48
COc1cc(/C=C2N=C(/C=C/c3ccccc3)OC/2=O)cc(OC)c1OC | 4.5 | 0.1 | 0.9 | -8.5 | / | /
COCCCNCCOc1c(C)cccc1C(C)(C)C | 81.4* | 0.2 | -0.7 | -13.8 | 12.8 | 10.0
O=S(=O)(c1ccc2ccccc2c1)N1CCN(Cc2ccccc2Cl)CC1 | 57.8* | 0.0 | 0.3 | -7.9 | -36.1 | 10.6
Cc1ccc(C)n1-c1ccc(-c2ccn(CCO)n2)cc1 | -0.8 | 0.0 | -0.7 | -3.8 | / | /
c1coc(CN2CCN(Cc3cccc4ccccc34)CC2)c1 | 76.2* | -0.2 | -2.3 | -16.7 | 14.6 | 16.0
O=C(CCN1CCN(c2ccccc2F)CC1)Nc1ccc(F)c(F)c1 | 1.8 | 0.6 | -0.7 | 7.5 | / | /
Fc1cccc(CN2CCC(N3CCN(c4ccccc4)CC3)CC2)c1 | 76.8* | 0.2 | 0.5 | -2.4 | 0.8 | 11.2
CCOc1ccccc1OCCOCCNCc1ccccc1 | 81.6* | 0.2 | -1.0 | 7.0 | 1.9 | 10.6
O=C(Cc1ccc(NC2=NC3CS(=O)(=O)CC3S2)cc1)NC1CCCCC1 (configuration not stated) | -4.8 | -0.3 | -0.6 | -13.0 | / | /
CC1=NN(C(=O)c2cc(C(C)C)cc(C(C)C)c2O)C(O)(C(F)F)C1 (configuration not stated) | 4.4 | 0.0 | 2.4 | 12.7 | / | /
CCOC(=O)c1ccoc1CN1CCN(C/C=C/c2ccccc2)CC1 | 78.6* | -0.2 | -0.8 | -4.9 | 15.7 | -1.2
CC(NC(=O)C1CCN(Cc2ccccc2)CC1)c1ccccc1 (configuration not stated) | 52.8* | 0.2 | 0.4 | 3.9 | 10.4 | 6.9
O=c1nc(N/N=C/c2ccccc2Cl)cn[nH]1 | 2.4 | 0.4 | -5.8 | 18.2 | / | /
COc1ccccc1C(NC(=O)c1cc(OC)c(OC)c(OC)c1)c1cc(Cl)c2cccnc2c1O (configuration not stated) | 6.6 | -0.2 | 1.4 | 0.8 | / | /
CCOC(=O)C1CCCN(Cc2ccc(OC)cc2)C1 (configuration not stated) | 51.5* | 0.1 | 0.2 | 6.8 | -5.3 | -0.1
COc1cc(/C=N/NC(=O)c2cc(C)[nH]n2)c(Br)c(Br)c1O | 16.6 | 0.2 | 0.6 | 4.1 | / | /
COCCNC(=O)c1ccc2c(=O)n(Cc3ccco3)c(SCC(=O)N3CCN(c4ccccc4)CC3)nc2c1 | -7.2 | 0.0 | 0.0 | 27.6 | / | /
O=[N+]([O-])c1ccccc1CN1CCN(C2CCN(Cc3ccccc3)CC2)CC1 | 87.6* | 0.0 | -1.6 | 3.0 | 2.0 | 12.6
O=C(c1ccc(Cl)cc1Cl)N1CCN(c2nc3ccccc3s2)CC1 | 15.5 | 0.2 | -0.4 | 1.0 | / | /
Cc1cc(C)nc(SCc2cc(=O)c(OC(=O)C3(c4ccc(Cl)cc4)CCCC3)co2)n1 | 102.1* | -0.1 | -1.1 | -0.4 | 3.1 | -6.8
